Assay outcomes from PubChem BioAssay.
An excerpt weighted towards active compounds, which were near 11% of everything screened.
BAZ2B block = BAZ2B (human) inhibition | hit rate 4.4% among 360,000 | Q9UIF8 | Potency, µM (series often up to 114 µM), for inactives: at the top dose activity change, negative = inhibition, most hits filed as inhibitors | AlphaScreen BAZ2B-H3K14Ac peptide displacement; also: potency is read from the fitted curve at half-maximal effect; % is scaled to controls: 0 for no effect and ±100 for the full control effect; nearly all actives have a fitted effect of over 60% in size
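Complex of BAZ2B and biotin-H3K14Ac (50 nM apiece) forms over 30 min at RT, then faces library compounds up to 110 uM for another 30 min; AlphaScreen beads added, 20 min dark incubation, luminescence read.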
HP1b binding inh = HP1-beta chromodomain-methylated histone interaction inhibition; P83916; AlphaScreen HP1-beta / biotin-H3K9me3 peptide binding; Potency, µM (series often up to 114 µM), without a hit: top-dose activity change, negative = inhibition, hits mostly inhibitors; hit rate 0.56% among 390,000; also: potency is read from the fitted curve at half-maximal effect; nearly all actives have a fitted effect of over 70% in size
Target sequence (P83916 whole entry, looked up): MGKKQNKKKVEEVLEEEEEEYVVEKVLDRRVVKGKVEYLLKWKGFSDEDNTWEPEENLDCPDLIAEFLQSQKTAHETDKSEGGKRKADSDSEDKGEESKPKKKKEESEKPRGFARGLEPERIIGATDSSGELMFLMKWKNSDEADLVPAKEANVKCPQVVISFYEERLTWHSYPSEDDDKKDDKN
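HP1-beta protein (50 nM final) preincubated 30 min at room temperature with biotinylated H3(1-18)K9me3 peptide (50 nM) in PBS pH 7.4, 0.01% Tween-20, then compound added for 30 min. AlphaScreen streptavidin donor/nickel chelate acceptor beads (10 ug/mL final), 30 min dark, luminescence read.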
L3MBTL1 block = L3MBTL1 (human) inhibition; Q9Y468; AlphaScreen L3MBTL1–H3K9me1 peptide binding; Potency, µM (top dose mostly 57.1 µM), without a hit: at the top dose activity, negative = inhibition, most hits filed as inhibitors; hit rate 0.66% among 230,000; AID 485360; also: potency is read from the fitted curve at half-maximal effect; % is scaled to controls: 0 for no effect and ±100 for the full control effect; nearly all actives have a fitted effect of over 60% in size
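L3MBTL1 50 nM + b-AHA-H3(1-15)K9me1 75 nM, 30 min RT; compound added, 30 min RT; streptavidin donor/Ni-chelate acceptor beads 10 ug/mL each final, 30 min RT dark; AlphaScreen read.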
JMJD2A Tudor inh = JMJD2A Tudor domain (human) inhibition. AlphaScreen JMJD2A-Tudor / H3K4me3 peptide binding. Potency, µM (top dose mostly 114 µM), for inactives: at the top dose activity change, negative = inhibition, actives largely listed as inhibitors. hit rate 4.4% among 390,000. O75164; also: potency is read from the fitted curve at half-maximal effect; % is scaled to controls: 0 for no effect and ±100 for the full control effect; nearly all actives have a fitted effect of over 50% in size
PI5P4Ka inh = blocks human PI5P4K alpha kinase activity; P48426; PI5P4Kalpha enzyme, ADP-Glo luminescence, 60 min; hits give low values; max response, %; hit rate 1.2% among 330,000; AID 652105; active = max response of -50% or lower; inconclusive = between -30% and -50%; inactive = -30% or higher; also: value at the top dose of about 77 µM; % is scaled to controls: 0 for no effect and ±100 for the full control effect
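Luminescence from ADP-Glo served as readout of PI5P4Kalpha activity in a qHTS format. Reaction: enzyme, substrate, compound, ATP at 5 microM final, 60 min at RT.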
G9a inh = G9a (human) methyltransferase inhibition | G9a H3K9 monomethylation, AlphaScreen, 2 h | Potency, µM (doses to about 102 µM), inactives show at the top dose activity, negative = inhibition, hits mostly inhibitors | hit rate 8.8% among 350,000 | AID 504332; also: potency is read from the fitted curve at half-maximal effect; % is scaled to controls: 0 for no effect and ±100 for the full control effect; nearly all actives have a fitted effect of over 75% in size
Target sequence (Q96KQ7 913-1193 limits assumed): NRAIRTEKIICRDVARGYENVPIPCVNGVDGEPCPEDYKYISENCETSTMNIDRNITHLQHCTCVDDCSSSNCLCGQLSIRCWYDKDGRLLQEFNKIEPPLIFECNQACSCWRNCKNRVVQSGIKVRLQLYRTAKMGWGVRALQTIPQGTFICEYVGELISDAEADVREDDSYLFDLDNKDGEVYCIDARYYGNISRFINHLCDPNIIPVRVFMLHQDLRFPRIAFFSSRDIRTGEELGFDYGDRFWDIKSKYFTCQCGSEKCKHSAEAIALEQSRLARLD
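Readings reflect AlphaScreen signal from monomethyl-H3K9 antibody detection. HMT at 20 nM; substrate b-H3K9 500 nM; cofactor SAM 20 uM; 2 h RT reaction; compounds tested as titrations in qHTS with 15 min preincubation.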
An asterisk follows results filed as active; [ ] = remark or other dose. Unless noted, calls follow the shape of the dose curve; as a rule, active = well fitted inhibition curve with a large enough effect; inconclusive = small, poorly fitted or top-dose-only effect; inactive = no such curve, though single readings can be large or run the other way.

CCOc1ccc(CC(=O)NC2CC(C)(C)N(C)C(C)(C)C2)cc1OCC was read as BAZ2B block 16%, HP1b binding inh 43%, L3MBTL1 block 5%, JMJD2A Tudor inh 0%, PI5P4Ka inh 1 and G9a inh -15%[12.7 µM].
Screening CCCOc1ccc(/C=N/NC(=O)CN2CCCCC2)cc1 returned BAZ2B block -19%, HP1b binding inh 3%, L3MBTL1 block 3%, JMJD2A Tudor inh -13%, PI5P4Ka inh 1 and G9a inh -4%.
Screening Cc1ccc(C)c(S(=O)(=O)Nc2nc3ccc(S(N)(=O)=O)cc3s2)c1 returned BAZ2B block 8%, HP1b binding inh -15%, JMJD2A Tudor inh 50µM*, PI5P4Ka inh -18 and G9a inh 10µM*.
`Cc1cccc2sc(N(CCN(C)C)C(=O)/C=C/c3cccs3)nc12` gave BAZ2B block -35%, HP1b binding inh 24%, L3MBTL1 block -1%, JMJD2A Tudor inh inconclusive, PI5P4Ka inh 2 and G9a inh inconclusive.
Screening O=C(CCCCn1c(=O)c2ccccc2n(CC(=O)Nc2ccc(F)cc2F)c1=O)NCc1ccccc1Cl returned BAZ2B block -1%, HP1b binding inh 28%, JMJD2A Tudor inh -4% and G9a inh -26%[59 µM].
Screening CCn1c(C(C)NC(C)=O)nc2ccccc21 (stereo not drawn) returned BAZ2B block 9%, HP1b binding inh 36%, JMJD2A Tudor inh -4%, PI5P4Ka inh -3 and G9a inh 20%.
For CC(C)c1ccc(N(CC(=O)NCc2ccco2)C(=O)CCC(=O)Nc2ccccn2)cc1 the results were BAZ2B block -2%, HP1b binding inh 31%, JMJD2A Tudor inh -3%, PI5P4Ka inh 4 and G9a inh 25µM*.
COCCN(C(=O)c1ccc(OCC(C)C)cc1)c1c(N)n(Cc2ccccc2)c(=O)[nH]c1=O was read as BAZ2B block -1%, HP1b binding inh 12%, L3MBTL1 block 3%, JMJD2A Tudor inh -8%, PI5P4Ka inh -2 and G9a inh 35µM*.
`COc1ccccc1CN1CCC2(CC1)CCN(S(C)(=O)=O)CC2` gave G9a inh -2%[12.7 µM].
N#Cc1cccc(NC(=O)Cn2nc(Cc3ccncc3)c3ccccc3c2=O)c1 was read as BAZ2B block -4%, HP1b binding inh 29%, JMJD2A Tudor inh -2% and G9a inh -28%[59 µM].
CCC(C)C(=O)Nc1nc(C)c(-c2csc(Nc3cc(OC)ccc3OC)n2)s1 (stereo not drawn) was read as BAZ2B block 50µM*, HP1b binding inh -17%, L3MBTL1 block -12%, JMJD2A Tudor inh 50µM*, PI5P4Ka inh 0 and G9a inh 22µM*.
C=CC(=O)Nc1cccc(Oc2ccnc(Nc3ccc(N4CCN(C)CC4)cc3)n2)c1 was read as HP1b binding inh inconclusive, JMJD2A Tudor inh 45µM* and PI5P4Ka inh -10.
For Cc1ccc(-n2ncc(C(=O)NCc3ccco3)c2C2CCN(C(=O)OC(C)(C)C)CC2)c(C)c1 the results were BAZ2B block -1%[57.1 µM], HP1b binding inh 4%, JMJD2A Tudor inh inconclusive and G9a inh inconclusive.
For CC(=O)Nc1ccc(S(=O)(=O)NNC(=O)c2ccc([N+](=O)[O-])cc2)cc1 the results were BAZ2B block -16%, HP1b binding inh 3%, L3MBTL1 block -4%, JMJD2A Tudor inh -13%, PI5P4Ka inh -2 and G9a inh -22%.
CC1(C)CN(O)CCN1O was read as BAZ2B block -28%, HP1b binding inh 20%, L3MBTL1 block 8%, JMJD2A Tudor inh -17%, PI5P4Ka inh 9 and G9a inh 20µM*.
`COC(=O)c1c(NC(=O)C2COc3ccccc3O2)sc2c1CCN(C(=O)OC)C2` (stereo not drawn) gave PI5P4Ka inh 2.
`O=[N+]([O-])c1cccnc1Sc1n[nH]c(-c2ccc(Cl)cc2)n1` gave BAZ2B block -4%, HP1b binding inh 21%, L3MBTL1 block 47%, JMJD2A Tudor inh -13% and PI5P4Ka inh 0.
For Cc1ccc(N(C)S(=O)(=O)c2ccc(-c3coc(C)n3)cc2)cc1 the results were BAZ2B block inconclusive, HP1b binding inh 8%[57 µM], JMJD2A Tudor inh -23% and G9a inh -37%[59 µM].
